Laboratory results: publication PMC7862700, “An all-to-all approach to the identification of sequence-specific readers for epigenetic DNA modifications on cytosine”

Columns and labels:
Assay in all cases: DAPPL (digital affinity profiling via proximity ligation, sequencing); 10 mM Tris-HCl pH 7.5, 50 mM NaCl, 1 mM DTT, 4% glycerol, room temperature, 30 min; GST-TFs on glutathione beads, 16-mer random dsDNA library, 0.1% formaldehyde crosslink after washing; high values mean tight binding
FLI1 = biological target: T1, FLI1 (Homo sapiens, UniProt Q01543 1-452); conditions: protein: recombinant; tags: N-terminal GST; dsDNA, one strand shown
T1 sequence: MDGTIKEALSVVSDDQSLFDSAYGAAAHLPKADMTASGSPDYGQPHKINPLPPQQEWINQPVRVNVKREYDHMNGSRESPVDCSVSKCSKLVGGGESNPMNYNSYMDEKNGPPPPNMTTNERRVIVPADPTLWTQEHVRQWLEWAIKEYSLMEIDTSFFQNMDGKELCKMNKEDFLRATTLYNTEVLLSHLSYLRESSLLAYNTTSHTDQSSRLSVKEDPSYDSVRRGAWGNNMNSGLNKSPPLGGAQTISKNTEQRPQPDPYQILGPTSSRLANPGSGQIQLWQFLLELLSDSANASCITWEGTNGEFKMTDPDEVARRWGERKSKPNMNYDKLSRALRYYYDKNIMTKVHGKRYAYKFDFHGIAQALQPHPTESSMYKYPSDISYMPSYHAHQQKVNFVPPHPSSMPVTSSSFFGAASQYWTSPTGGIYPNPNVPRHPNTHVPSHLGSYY
Outline: (§1)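 Each value of binding signal is a hexamer's read frequency for a factor divided by the same hexamer's frequency in the tag-only sample. Barcoded, bead-captured GST fusions of human transcription factors made in yeast were pooled with that sample and incubated with 200 nmole of a random double-stranded 16-mer DNA library in Tris/NaCl/DTT/glycerol buffer at room temperature for 30 min. Washing, 0.1% formaldehyde crosslinking, proximity ligation, PCR and Illumina NextSeq500 sequencing followed.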

ELK1 = biological target: T2, ELK1 (Homo sapiens, UniProt P19419 1-428); conditions: protein: recombinant; tags: N-terminal GST; dsDNA, one strand shown
T2 sequence: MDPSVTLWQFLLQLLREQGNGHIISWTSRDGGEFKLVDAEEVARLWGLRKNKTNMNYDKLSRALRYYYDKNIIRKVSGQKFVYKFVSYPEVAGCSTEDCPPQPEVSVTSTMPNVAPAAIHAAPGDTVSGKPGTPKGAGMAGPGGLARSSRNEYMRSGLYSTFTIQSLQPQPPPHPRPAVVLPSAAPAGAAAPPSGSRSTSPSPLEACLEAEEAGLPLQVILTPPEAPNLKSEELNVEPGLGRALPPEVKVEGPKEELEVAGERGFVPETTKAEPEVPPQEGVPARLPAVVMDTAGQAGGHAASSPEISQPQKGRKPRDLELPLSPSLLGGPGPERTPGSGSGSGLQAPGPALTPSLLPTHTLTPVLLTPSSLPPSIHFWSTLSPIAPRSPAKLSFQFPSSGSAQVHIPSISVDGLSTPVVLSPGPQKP
Outline: as §1

GABPA = biological target: T3, GABPA (Homo sapiens, UniProt Q06546 1-454); conditions: protein: recombinant; tags: N-terminal GST; dsDNA, one strand shown
T3 sequence: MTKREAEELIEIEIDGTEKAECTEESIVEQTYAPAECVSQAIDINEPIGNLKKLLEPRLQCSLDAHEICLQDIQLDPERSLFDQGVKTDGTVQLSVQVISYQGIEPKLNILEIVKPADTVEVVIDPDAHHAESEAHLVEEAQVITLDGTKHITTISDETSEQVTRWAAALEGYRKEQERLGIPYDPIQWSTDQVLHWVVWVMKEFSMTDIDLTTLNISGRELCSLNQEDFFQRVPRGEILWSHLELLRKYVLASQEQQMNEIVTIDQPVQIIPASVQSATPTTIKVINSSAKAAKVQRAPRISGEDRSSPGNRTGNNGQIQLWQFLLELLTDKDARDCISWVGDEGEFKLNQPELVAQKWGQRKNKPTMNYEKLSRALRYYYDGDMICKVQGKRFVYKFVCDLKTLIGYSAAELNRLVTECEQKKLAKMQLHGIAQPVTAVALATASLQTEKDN
Outline: as §1

ERG = biological target: T4, ERG (Homo sapiens, UniProt P11308 1-479); conditions: protein: recombinant; tags: N-terminal GST; dsDNA, one strand shown
T4 sequence: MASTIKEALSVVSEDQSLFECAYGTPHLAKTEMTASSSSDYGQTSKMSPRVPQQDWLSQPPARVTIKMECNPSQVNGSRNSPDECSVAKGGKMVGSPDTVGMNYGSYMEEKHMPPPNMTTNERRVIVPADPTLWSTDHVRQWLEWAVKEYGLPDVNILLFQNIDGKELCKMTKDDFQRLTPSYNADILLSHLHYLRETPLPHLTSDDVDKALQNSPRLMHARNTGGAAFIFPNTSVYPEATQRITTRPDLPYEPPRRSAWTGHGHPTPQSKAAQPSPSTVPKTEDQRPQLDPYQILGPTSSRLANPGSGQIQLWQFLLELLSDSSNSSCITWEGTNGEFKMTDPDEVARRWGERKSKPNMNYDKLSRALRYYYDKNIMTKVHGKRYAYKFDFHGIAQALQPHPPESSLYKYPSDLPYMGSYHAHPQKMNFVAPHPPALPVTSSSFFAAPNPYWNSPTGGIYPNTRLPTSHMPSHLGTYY
Outline: as §1

ELF1 = ELF1 (Homo sapiens, UniProt P32519 1-619); conditions: protein: recombinant; tags: N-terminal GST; dsDNA, one strand shown
Outline: as §1

EHF = biological target: T5, EHF (Homo sapiens, UniProt Q9NZC4 1-300); conditions: protein: recombinant; tags: N-terminal GST; dsDNA, one strand shown
T5 sequence: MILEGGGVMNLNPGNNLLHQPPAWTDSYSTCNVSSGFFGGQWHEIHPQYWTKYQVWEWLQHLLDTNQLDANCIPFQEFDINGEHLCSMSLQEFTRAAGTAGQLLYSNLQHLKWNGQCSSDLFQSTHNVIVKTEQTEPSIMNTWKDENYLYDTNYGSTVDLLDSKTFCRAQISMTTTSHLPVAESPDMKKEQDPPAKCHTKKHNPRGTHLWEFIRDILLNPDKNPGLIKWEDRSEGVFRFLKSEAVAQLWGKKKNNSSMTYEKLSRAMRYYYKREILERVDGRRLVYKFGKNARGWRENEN
Outline: as §1

SPI1 = SPI1 (Homo sapiens, UniProt P17947 1-270); conditions: protein: recombinant; tags: N-terminal GST; dsDNA, one strand shown
Outline: as §1

SPIB = SPIB (Homo sapiens, UniProt Q01892 1-262); conditions: protein: recombinant; tags: N-terminal GST; dsDNA, one strand shown
Outline: as §1

ELK3 = biological target: T6, ELK3 (Homo sapiens, UniProt P41970 1-407); conditions: protein: recombinant; tags: N-terminal GST; dsDNA, one strand shown
T6 sequence: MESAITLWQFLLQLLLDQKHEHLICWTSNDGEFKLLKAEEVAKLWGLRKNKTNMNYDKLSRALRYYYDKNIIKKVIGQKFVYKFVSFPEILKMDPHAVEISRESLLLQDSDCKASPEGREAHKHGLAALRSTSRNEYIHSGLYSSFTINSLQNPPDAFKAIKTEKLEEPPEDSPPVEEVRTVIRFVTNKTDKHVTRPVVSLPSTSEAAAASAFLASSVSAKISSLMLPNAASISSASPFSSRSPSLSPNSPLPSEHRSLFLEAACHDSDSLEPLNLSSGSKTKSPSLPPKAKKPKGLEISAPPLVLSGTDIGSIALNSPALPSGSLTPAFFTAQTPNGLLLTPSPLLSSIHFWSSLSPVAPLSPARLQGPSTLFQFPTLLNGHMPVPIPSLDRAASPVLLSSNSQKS
Outline: as §1

FEV = biological target: T7, FEV (Homo sapiens, UniProt Q99581 1-238); conditions: protein: recombinant; tags: N-terminal GST; dsDNA, one strand shown
T7 sequence: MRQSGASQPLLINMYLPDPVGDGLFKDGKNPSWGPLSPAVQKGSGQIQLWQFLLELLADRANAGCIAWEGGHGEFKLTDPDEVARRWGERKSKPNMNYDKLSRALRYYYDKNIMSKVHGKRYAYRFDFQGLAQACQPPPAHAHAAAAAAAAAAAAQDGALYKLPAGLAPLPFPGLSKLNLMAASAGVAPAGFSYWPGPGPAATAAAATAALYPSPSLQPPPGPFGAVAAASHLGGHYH
Outline: as §1

ETV5 = ETV5 (Homo sapiens, UniProt P41161 1-510); conditions: protein: recombinant; tags: N-terminal GST; dsDNA, one strand shown
Outline: as §1

HSF1 = HSF1 (Homo sapiens, UniProt Q00613 1-529); conditions: protein: recombinant; tags: N-terminal GST; chain copies: 3; dsDNA, one strand shown
Outline: as §1

SPIC = biological target: T8, SPIC (Homo sapiens, UniProt Q8N5J4 1-248); conditions: protein: recombinant; tags: N-terminal GST; dsDNA, one strand shown
T8 sequence: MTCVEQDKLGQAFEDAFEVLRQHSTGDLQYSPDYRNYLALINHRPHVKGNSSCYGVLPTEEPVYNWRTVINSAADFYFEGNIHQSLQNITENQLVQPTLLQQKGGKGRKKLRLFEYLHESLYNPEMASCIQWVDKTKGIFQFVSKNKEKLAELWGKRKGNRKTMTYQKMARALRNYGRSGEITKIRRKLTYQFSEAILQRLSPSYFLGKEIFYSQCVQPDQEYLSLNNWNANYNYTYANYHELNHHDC
Outline: as §1

ELF4 = ELF4 (Homo sapiens, UniProt Q99607 1-663); conditions: protein: recombinant; tags: N-terminal GST; dsDNA, one strand shown
Outline: as §1

ELK4 = biological target: T9, ELK4 (Homo sapiens, UniProt P28324-2 1-405); conditions: protein: recombinant; tags: N-terminal GST; dsDNA, one strand shown
T9 sequence: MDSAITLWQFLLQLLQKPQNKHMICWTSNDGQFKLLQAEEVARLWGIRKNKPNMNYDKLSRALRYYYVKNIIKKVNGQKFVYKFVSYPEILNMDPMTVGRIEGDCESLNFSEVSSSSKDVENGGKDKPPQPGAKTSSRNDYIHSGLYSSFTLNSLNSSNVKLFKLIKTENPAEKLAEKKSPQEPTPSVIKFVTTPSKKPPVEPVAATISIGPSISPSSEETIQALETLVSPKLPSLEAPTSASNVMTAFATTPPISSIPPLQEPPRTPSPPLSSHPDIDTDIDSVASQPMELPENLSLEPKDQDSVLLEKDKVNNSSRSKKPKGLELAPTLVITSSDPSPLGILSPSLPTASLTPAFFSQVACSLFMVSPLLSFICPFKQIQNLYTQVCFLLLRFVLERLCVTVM
Outline: as §1

ETV2 = biological target: T10, ETV2 (Homo sapiens, UniProt O00321 1-342); conditions: protein: recombinant; tags: N-terminal GST; dsDNA, one strand shown
T10 sequence: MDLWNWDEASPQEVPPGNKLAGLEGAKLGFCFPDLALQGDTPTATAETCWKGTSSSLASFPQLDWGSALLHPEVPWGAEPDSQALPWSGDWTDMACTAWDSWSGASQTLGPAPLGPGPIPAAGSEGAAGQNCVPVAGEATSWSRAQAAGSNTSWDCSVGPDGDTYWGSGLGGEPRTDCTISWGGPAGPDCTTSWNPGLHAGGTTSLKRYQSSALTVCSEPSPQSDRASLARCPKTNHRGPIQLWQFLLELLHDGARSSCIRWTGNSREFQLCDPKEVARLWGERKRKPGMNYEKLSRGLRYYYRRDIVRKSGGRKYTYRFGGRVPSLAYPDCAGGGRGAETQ
Outline: as §1

ELF3 = biological target: T11, ELF3 (Homo sapiens, UniProt P78545 1-371); conditions: protein: recombinant; tags: N-terminal GST; dsDNA, one strand shown
T11 sequence: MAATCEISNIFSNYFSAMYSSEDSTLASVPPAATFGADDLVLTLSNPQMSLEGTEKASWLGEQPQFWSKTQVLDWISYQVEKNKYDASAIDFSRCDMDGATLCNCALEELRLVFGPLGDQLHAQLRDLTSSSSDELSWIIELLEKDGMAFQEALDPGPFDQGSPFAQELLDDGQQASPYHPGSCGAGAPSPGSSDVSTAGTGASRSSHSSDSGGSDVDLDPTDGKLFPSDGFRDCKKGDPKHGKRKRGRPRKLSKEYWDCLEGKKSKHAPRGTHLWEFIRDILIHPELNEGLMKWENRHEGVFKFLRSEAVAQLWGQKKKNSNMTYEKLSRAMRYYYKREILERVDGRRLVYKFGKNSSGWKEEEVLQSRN
Outline: as §1

ETV1 = ETV1 (Homo sapiens, UniProt P50549 1-477); conditions: protein: recombinant; tags: N-terminal GST; dsDNA, one strand shown
Outline: as §1

Sequence of ELF4 (Q99607 whole entry): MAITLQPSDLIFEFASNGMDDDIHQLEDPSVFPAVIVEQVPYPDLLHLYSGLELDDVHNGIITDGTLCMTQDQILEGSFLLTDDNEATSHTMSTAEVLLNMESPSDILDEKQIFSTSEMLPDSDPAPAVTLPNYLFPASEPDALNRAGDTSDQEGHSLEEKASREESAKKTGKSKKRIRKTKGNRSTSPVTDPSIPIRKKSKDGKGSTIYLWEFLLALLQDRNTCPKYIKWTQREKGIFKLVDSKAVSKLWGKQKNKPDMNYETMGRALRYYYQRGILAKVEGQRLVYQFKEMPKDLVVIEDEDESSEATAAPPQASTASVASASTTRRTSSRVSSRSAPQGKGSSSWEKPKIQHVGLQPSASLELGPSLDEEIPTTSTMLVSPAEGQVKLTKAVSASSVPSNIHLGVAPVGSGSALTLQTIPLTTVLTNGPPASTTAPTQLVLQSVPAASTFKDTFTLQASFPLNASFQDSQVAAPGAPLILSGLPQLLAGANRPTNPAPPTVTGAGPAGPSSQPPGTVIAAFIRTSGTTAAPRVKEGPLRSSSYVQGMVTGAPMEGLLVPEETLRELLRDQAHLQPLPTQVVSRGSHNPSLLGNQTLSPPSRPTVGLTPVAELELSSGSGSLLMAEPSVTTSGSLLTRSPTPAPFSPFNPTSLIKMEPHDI
Sequence of ELF1 (P32519 whole entry): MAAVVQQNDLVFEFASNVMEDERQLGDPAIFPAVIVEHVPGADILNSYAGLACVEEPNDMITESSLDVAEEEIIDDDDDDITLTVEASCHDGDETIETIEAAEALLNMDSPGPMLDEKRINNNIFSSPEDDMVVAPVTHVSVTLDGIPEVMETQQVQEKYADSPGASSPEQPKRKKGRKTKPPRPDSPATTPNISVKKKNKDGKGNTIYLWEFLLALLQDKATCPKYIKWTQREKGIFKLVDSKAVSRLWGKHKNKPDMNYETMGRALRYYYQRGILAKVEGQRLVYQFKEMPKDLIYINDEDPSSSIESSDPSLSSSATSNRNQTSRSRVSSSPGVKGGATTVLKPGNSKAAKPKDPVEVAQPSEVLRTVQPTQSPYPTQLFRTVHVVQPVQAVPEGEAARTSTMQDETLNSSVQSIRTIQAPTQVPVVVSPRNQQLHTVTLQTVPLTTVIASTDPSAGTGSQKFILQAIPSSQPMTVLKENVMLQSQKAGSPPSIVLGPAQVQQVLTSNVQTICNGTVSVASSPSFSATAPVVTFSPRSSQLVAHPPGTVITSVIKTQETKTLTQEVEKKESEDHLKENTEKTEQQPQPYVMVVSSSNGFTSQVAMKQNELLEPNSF
Sequence of ETV1 (P50549 whole entry): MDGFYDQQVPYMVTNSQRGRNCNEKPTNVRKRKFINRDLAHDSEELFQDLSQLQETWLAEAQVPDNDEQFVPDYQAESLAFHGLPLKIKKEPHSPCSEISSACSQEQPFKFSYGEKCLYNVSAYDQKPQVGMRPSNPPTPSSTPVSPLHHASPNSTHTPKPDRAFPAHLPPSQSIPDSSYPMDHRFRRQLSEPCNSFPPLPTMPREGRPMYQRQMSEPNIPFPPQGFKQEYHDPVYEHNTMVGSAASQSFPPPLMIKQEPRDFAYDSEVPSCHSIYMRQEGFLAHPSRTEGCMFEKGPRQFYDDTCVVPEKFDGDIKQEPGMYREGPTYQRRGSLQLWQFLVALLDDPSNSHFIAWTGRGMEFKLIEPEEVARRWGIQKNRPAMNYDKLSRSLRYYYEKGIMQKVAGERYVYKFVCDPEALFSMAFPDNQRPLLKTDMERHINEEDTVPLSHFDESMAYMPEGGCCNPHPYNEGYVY
Sequence of HSF1 (Q00613 whole entry): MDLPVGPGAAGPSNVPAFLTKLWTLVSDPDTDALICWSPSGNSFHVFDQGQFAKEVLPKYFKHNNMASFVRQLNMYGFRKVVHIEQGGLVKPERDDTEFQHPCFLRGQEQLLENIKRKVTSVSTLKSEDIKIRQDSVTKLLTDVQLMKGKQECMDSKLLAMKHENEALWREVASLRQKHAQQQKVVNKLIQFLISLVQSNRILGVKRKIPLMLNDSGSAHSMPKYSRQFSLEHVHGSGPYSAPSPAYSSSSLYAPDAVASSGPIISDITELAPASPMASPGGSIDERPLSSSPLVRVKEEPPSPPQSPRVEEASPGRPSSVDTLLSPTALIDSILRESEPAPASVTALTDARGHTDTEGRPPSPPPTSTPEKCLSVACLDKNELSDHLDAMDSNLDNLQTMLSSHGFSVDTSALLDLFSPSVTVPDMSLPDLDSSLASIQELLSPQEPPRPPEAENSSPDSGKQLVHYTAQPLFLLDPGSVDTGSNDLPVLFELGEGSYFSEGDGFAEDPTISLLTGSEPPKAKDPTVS
Sequence of SPIB (Q01892 whole entry): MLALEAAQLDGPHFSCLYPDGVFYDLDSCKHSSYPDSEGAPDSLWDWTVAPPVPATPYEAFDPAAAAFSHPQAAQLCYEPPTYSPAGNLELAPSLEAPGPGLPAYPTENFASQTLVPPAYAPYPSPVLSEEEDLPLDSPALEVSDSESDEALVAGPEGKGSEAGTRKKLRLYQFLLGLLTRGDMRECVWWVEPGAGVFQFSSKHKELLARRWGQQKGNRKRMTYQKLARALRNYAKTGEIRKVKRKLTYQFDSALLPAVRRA
Sequence of ETV5 (P41161 whole entry): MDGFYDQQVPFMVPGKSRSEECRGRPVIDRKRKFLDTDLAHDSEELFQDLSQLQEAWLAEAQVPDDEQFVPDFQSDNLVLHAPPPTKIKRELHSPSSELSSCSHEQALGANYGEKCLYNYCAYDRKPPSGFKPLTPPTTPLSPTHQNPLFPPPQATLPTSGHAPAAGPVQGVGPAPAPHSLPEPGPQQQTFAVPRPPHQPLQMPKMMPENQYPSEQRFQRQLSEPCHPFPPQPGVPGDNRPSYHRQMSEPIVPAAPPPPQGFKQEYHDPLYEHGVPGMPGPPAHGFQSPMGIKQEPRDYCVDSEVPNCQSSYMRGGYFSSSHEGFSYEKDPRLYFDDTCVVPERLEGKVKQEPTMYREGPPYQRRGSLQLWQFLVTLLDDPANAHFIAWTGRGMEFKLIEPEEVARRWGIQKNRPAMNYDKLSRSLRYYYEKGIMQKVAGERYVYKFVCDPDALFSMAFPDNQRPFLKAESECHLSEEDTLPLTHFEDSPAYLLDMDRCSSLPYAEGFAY

GAAAAA
binding signal (FLI1): 1.07 fold enrichment (6-mer frequency, TF over GST control)
binding signal (ELK1): 1.13 fold enrichment (6-mer frequency, TF over GST control)
binding signal (GABPA): 1.11 fold enrichment (6-mer frequency, TF over GST control)
binding signal (ERG): 1.14 fold enrichment (6-mer frequency, TF over GST control)
binding signal (ELF1): 1.1 fold enrichment (6-mer frequency, TF over GST control)
binding signal (EHF): 1.2 fold enrichment (6-mer frequency, TF over GST control)
binding signal (SPI1): 1.21 fold enrichment (6-mer frequency, TF over GST control)
binding signal (SPIB): 1.18 fold enrichment (6-mer frequency, TF over GST control)
binding signal (ELK3): 1.21 fold enrichment (6-mer frequency, TF over GST control)
binding signal (FEV): 1.09 fold enrichment (6-mer frequency, TF over GST control)
binding signal (ETV5): 1.13 fold enrichment (6-mer frequency, TF over GST control)
binding signal (HSF1): 1.41 fold enrichment (6-mer frequency, TF over GST control)
binding signal (SPIC): 1.15 fold enrichment (6-mer frequency, TF over GST control)
binding signal (ELF4): 1.17 fold enrichment (6-mer frequency, TF over GST control)
binding signal (ELK4): 1.09 fold enrichment (6-mer frequency, TF over GST control)
binding signal (ETV2): 1.15 fold enrichment (6-mer frequency, TF over GST control)
binding signal (ELF3): 1.2 fold enrichment (6-mer frequency, TF over GST control)
binding signal (ETV1): 1.09 fold enrichment (6-mer frequency, TF over GST control)
